Bioassay records deposited in PubChem by The Scripps Research Institute Molecular Screening Center.
Hits are enriched below; roughly 4.1% of the tested compounds scored in any of these assays.
ssDAF-12 act – S. stercoralis DAF-12 nuclear receptor activators, primary screen, cell-based, luminescence, HEK293, GRIP1 co-expression, lit1-tk-luc; Nuclear hormone receptor DAF-12 (Strongyloides stercoralis); HEK293 ssDAF-12/GRIP1 lit1-tk-luc reporter; % of 3 µM dafachronic acid response; activation, % at 6.8 µM; actives 1% (n = 370,000); AID 652126, 2013;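 active means activation above the mean over all tested compounds plus 3 SD, cut at about 0.9% in these data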;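 further: 0% = DMSO-only wells and 100% = 3 µM delta7-dafachronic acid wells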
DAX1 inh-1 – DAX1 (NR0B1) inhibitors, primary screen, cell-based, HEK293, Gal4-DAX1, luciferase luminescence; AID 504766, 2011; HEK293 Gal4-DAX1 luciferase reporter; Nuclear receptor subfamily 0 group B member 1 (Homo sapiens), P51843; actives 0.99% (n = 340,000); inhibition, % at 6.75 µM;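 active means inhibition above the mean over all tested compounds plus 3 SD, cut at about 4.2% in these data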;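 further: 0% = DAX1-transfected cells with DMSO and 100% = empty-vector control cells with DMSO; inhibition shows as a rise in luminescence from relieved DAX1 repression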
Target sequence (P51843 207-470 limits assumed): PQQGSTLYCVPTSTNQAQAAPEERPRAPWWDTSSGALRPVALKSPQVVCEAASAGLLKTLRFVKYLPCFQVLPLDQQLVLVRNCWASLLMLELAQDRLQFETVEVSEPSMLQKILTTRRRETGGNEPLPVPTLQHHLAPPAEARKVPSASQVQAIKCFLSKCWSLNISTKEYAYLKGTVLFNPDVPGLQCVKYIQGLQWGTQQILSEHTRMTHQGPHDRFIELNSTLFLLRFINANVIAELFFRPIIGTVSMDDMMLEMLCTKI
hcDAF-12 act – H. contortus DAF-12 nuclear receptor activators, primary screen, cell-based, luminescence, HEK293, lit1-tk-luc reporter; HEK293 hcDAF-12 lit1-tk-luc reporter; 0% DMSO, 100% Δ7-dafachronic acid; activation, % at 6.8 µM; actives 1.4% (n = 370,000);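 active means activation above the mean of all tested compounds plus 3 SD, cut at about 5.5% in these data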;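 further: 100% = response to 3 µM Δ7-dafachronic acid high control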
hgDAF12 agonist – H. glycines DAF-12 receptor agonists, primary screen, cell-based, luminescence, HEK293, GAL4 fusion, UAS-luciferase; Nuclear hormone receptor DAF-12 (Heterodera glycines), GAL4 fusion; actives 1.8% (n = 370,000); AID 687014, 2013; HEK293 GAL4-hgDAF12 UAS-luciferase reporter, agonist luminescence; normalized to butyrate control; activation, % at 6.8 µM;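 active means activation above a cutoff set at the mean of all screened compounds plus 3 SD, cut at about 10% in these data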;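 further: 0% = DMSO wells and 100% = sodium butyrate wells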
DAX1 inh-2 – DAX1 (NR0B1) inhibitors on StAR promoter, primary screen, cell-based, luminescence, SF-1 (NR5A1), full-length DAX-1; HEK293T StAR-luciferase reporter, SF-1/DAX-1 repression relief; inhibition, % at 6.8 µM; actives 1.1% (n = 370,000); AID 652010, 2013;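 active means inhibition above the mean over all tested compounds plus 3 SD, cut at about 3.6% in these data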;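 further: 0% = DAX-1 cells with DMSO and 100% = cells lacking DAX-1 with DMSO; higher inhibition means more luminescence from relief of DAX-1 repression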
* = called active by the depositor.

How did COc1ccccc1NS(=O)(=O)c1cccc2cccnc12 do in these assays?
ssDAF-12 act: -2; DAX1 inh-1: 5.4*; hcDAF-12 act: 1; hgDAF12 agonist: -2; DAX1 inh-2: 0

What do the screens show for `CCOc1ccc2nc(NC(=O)c3ccc(OCC4CCCO4)cc3)sc2c1` (stereo unspecified)?
ssDAF-12 act: -2; DAX1 inh-1: 0; hcDAF-12 act: -3; hgDAF12 agonist: 6; DAX1 inh-2: -2

Results for Cc1c(C(=O)Nc2nccs2)sc2nc(-c3cccs3)cc(C(F)(F)F)c12 ?
ssDAF-12 act: 1.2*; DAX1 inh-1: 0; hcDAF-12 act: 3; hgDAF12 agonist: 1; DAX1 inh-2: 1

Results for Cc1ccc(C(=O)N/N=C/c2cccnc2)cc1Cl ?
ssDAF-12 act: 1.7*; DAX1 inh-1: -1; hcDAF-12 act: -1; hgDAF12 agonist: -1; DAX1 inh-2: 1

How did Cc1ccc(-c2cc(NC(=O)c3ccccc3[N+](=O)[O-])n[nH]2)cc1 do in these assays?
ssDAF-12 act: -1; DAX1 inh-1: -2; hcDAF-12 act: -1; hgDAF12 agonist: 1; DAX1 inh-2: 0

Results for C/C(C=NNC(=O)CSc1nnc(-c2ccc(Cl)cc2)n1-c1ccccc1)=C\c1ccccc1 ?
ssDAF-12 act: -1; hcDAF-12 act: -1; hgDAF12 agonist: 1; DAX1 inh-2: 0

Results for Cc1ccc(C(=O)Nc2cccc(C(=O)N/N=C/c3ccc(O)cc3)c2)cc1 ?
ssDAF-12 act: 0; DAX1 inh-1: -1; hcDAF-12 act: 5.9*; hgDAF12 agonist: 7; DAX1 inh-2: 1

How did C/C(Cc1ccccc1)=N\NC(=O)c1ccc(F)cc1 do in these assays?
ssDAF-12 act: 1; DAX1 inh-1: 0; hcDAF-12 act: 1; hgDAF12 agonist: 4; DAX1 inh-2: 0

What do the screens show for `c1ccc(CCn2nnnc2CN2CCCc3ccccc32)cc1`?
ssDAF-12 act: 0; DAX1 inh-1: 0; hcDAF-12 act: 5.8*; hgDAF12 agonist: 1; DAX1 inh-2: 0

How did COc1ccc(C(=O)C2CCN(c3ncnc4sccc34)CC2)cc1 do in these assays?
ssDAF-12 act: -3; hcDAF-12 act: -6; hgDAF12 agonist: -10

Results for Clc1ccccc1C1CC(c2ccccc2)=Nc2ccccc2N1 (stereo unspecified) ?
ssDAF-12 act: -1; DAX1 inh-1: 4.8*; hcDAF-12 act: 2; hgDAF12 agonist: 8; DAX1 inh-2: 1

How did c1ccc(CNc2nc3ccccc3[nH]2)cc1 do in these assays?
ssDAF-12 act: -1; DAX1 inh-1: 1; hcDAF-12 act: 1; hgDAF12 agonist: 5; DAX1 inh-2: 2

Results for CCC1(c2ccccc2)SC(N)=NC1=O (stereo unspecified) ?
ssDAF-12 act: -1; DAX1 inh-1: 6.6*; hcDAF-12 act: 0; hgDAF12 agonist: 2; DAX1 inh-2: 0

Results for N#Cc1cccc(NC(=O)O[C@@H]2CC[C@@]34CCCN3C(=O)CCC[C@H]4C2)c1 ?
ssDAF-12 act: -2; hcDAF-12 act: 0; hgDAF12 agonist: -1

Results for O=C(/C=C/c1ccccc1)NC(=O)c1ccccc1O ?
ssDAF-12 act: 0; DAX1 inh-1: 3; hcDAF-12 act: 2; hgDAF12 agonist: 12*; DAX1 inh-2: 2

Results for Cc1ccc(OCCCN2CCOCC2)c([N+](=O)[O-])c1 ?
ssDAF-12 act: -1; DAX1 inh-1: 3; hcDAF-12 act: 5; hgDAF12 agonist: 13*; DAX1 inh-2: 2

Results for O=C(NCCc1ccccc1)c1ccc(-c2ccc(F)c(F)c2)c2ccoc12 ?
ssDAF-12 act: -1; hcDAF-12 act: 0; hgDAF12 agonist: -3; DAX1 inh-2: 0

Results for O=C(NCCc1nc2ccccc2n1C/C=C/c1ccccc1)C1CCCCC1 ?
ssDAF-12 act: -1; hcDAF-12 act: 3; hgDAF12 agonist: 2

How did N#Cc1ccccc1OCC(=O)Nc1ccc2c(c1)OCCCO2 do in these assays?
ssDAF-12 act: -1; DAX1 inh-1: 0; hcDAF-12 act: -1; hgDAF12 agonist: 8; DAX1 inh-2: 1

Results for CCCCOC(=O)c1ccc(NC(=S)N2CCN(c3ncc4c(=O)c(C(=O)O)cn(CC)c4n3)CC2)cc1 ?
ssDAF-12 act: -1; DAX1 inh-1: 4.3*; hcDAF-12 act: -2; hgDAF12 agonist: -3; DAX1 inh-2: 0

How did Cc1c(C(=O)N2CCN(C)CC2)oc2ccc(Br)cc12 do in these assays?
ssDAF-12 act: -1; DAX1 inh-1: 5.0*; hcDAF-12 act: 1; hgDAF12 agonist: 4; DAX1 inh-2: 1

Results for COc1ccc(C(=O)COc2ccc(C)cc2NC(C)=O)cc1 ?
ssDAF-12 act: 0; hcDAF-12 act: 2; hgDAF12 agonist: 10*; DAX1 inh-2: 2

How did Cn1cc(-c2nc3ccccc3[nH]2)c2ccccc21 do in these assays?
ssDAF-12 act: 0; DAX1 inh-1: 0; hcDAF-12 act: 5; hgDAF12 agonist: 5; DAX1 inh-2: 1

What do the screens show for `O=C(NNC(=O)c1ccccc1F)c1cccc(-n2cccc2)c1`?
ssDAF-12 act: -1; DAX1 inh-1: 1; hcDAF-12 act: -1; hgDAF12 agonist: 4; DAX1 inh-2: 3.7*

Results for COc1cc(CC(=O)Nc2c(-c3ccccc3)[nH][nH]c2=O)cc(OC)c1 ?
ssDAF-12 act: -1; hcDAF-12 act: 0; hgDAF12 agonist: -2; DAX1 inh-2: -1

How did NC(=O)[C@@H]1CCCN1C(=O)[C@@H](Cc1ccccc1)NC(=O)[C@H]1O[C@@H](n2ccc(N)nc2=O)[C@H](O)[C@@H]1O do in these assays?
ssDAF-12 act: -1; hcDAF-12 act: 2; hgDAF12 agonist: -1; DAX1 inh-2: 0

Results for Nc1n[nH]c(N)c1N=Nc1ccc2c(c1)OCO2 ?
ssDAF-12 act: -1; DAX1 inh-1: 4.8*; hcDAF-12 act: 2; hgDAF12 agonist: 9; DAX1 inh-2: 1

What do the screens show for `Cc1cccc(OCC(=O)Nc2ccc(C(=O)Nc3ccccc3C(=O)O)cc2)c1`?
ssDAF-12 act: 0; DAX1 inh-1: -1; hcDAF-12 act: 0; hgDAF12 agonist: -5; DAX1 inh-2: 1

How did CCCCN=C(N)NC(=O)OCc1ccccc1 do in these assays?
ssDAF-12 act: 0; hcDAF-12 act: 4; hgDAF12 agonist: 5; DAX1 inh-2: 2
